The list is not random: actives were taken first. Their share in the collection is about 2.9%.
FID counter – compounds displacing fluorescent DNA intercalator, primary screen, artefact control for HCV NS3 helicase inhibitor project, biochemical, FID fluorescence; DNA fluorescent intercalator displacement; hit rate 0.17% among 290,000; inhibition, % at 7.9 µM; AID 1845, 2009; in the data active = inhibition above about 37%;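 note: 0% = vehicle and 100% = reference compound; higher means more ethidium bromide displaced from hairpin DNA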
MEKK2 WT-MEK5 – modulators of MEK5 binding to wildtype MEKK2, primary screen, biochemical, multiplex bead flow cytometry, Alexa488-MEK5 | Mitogen-activated protein kinase kinase kinase 2 (Homo sapiens), Q9Y2U5 | Alexa488-MEK5 binding to MEKK2 WT; actives lie on both sides | binding response (% of control), % at 10 µM | hit rate 1.1% among 290,000; in the data active = binding response below about 67% or above about 130%; inconclusive = no clear call, values can overlap the other calls; inactive = in between
dFosB act-1 – activators of delta FosB homodimer, primary screen, biochemical, fluorescence polarization, TAMRA-CDK5 oligo, single point; Protein FosB (Mus musculus), P13346; purified delta FosB; percent of positive-control signal above neutral wells; activation, % at 25 µM; hit rate 0.99% among 340,000;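 active = mean activation above about 17%, with every replicate also reaching it, limit read from the data, passing the limit was not always enough; inconclusive = only one of the two conditions met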
Target sequence (P13346 whole entry, looked up): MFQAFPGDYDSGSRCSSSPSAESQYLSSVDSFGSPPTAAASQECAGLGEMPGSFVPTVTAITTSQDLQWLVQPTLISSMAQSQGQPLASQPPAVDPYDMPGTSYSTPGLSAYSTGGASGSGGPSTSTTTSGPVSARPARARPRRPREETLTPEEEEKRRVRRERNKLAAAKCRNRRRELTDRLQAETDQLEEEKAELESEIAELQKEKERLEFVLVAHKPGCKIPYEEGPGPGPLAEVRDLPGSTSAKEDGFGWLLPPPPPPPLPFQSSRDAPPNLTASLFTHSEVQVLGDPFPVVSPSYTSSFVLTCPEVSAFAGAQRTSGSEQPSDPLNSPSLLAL
MEKK3 PB1 HTS – modulators of MEKK3-MEK5 PB1 binding, primary screen, biochemical, wildtype MEKK3, multiplex bead flow cytometry, Alexa488-MEK5; binding response (% of control), % at 10 µM; Mitogen-activated protein kinase kinase kinase 3 (Homo sapiens), Q99759; hit rate 1.4% among 290,000; AID 1529, 2009; bead-based flow cytometry, Alexa488-MEK5 binding to MEKK3; actives lie on both sides; 0 = blocked by unlabeled MEK5, 100 = vehicle;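 active = binding response more than 3 SD above or below the average of its plate-row segment, actives on both sides; inconclusive = wells at one plate position flagged as instrument error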;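 note: Alexa488 bead fluorescence after subtracting the streptavidin-only scavenger bead signal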
MEKK2 mut-MEK5 – MEK5 binding signal on mutant MEKK2 PB1, primary screen, biochemical, multiplex bead flow cytometry, Alexa488-MEK5. AID 1530, 2009. hit rate 0.35% among 290,000. percent response, % at 10 µM. Alexa488-MEK5 binding to MEKK2 mutant; in the data active = percent response above about 24%, passing the limit was not always enough
dFosB act-2 – activators of mouse delta FosB DNA binding, confirmation, biochemical, fluorescence polarization, TAMRA-CDK5 oligo, cherry-picked samples. activation, % at 24.9 µM. purified delta FosB; normalised: neutral wells 0, positive control 100. shares compounds with dFosB act-1. AID 588690, 2011. 2,400 tested, under 10 active;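 active = highest replicate activation at or above 34% and every replicate reaching that threshold; inconclusive = meets only one of the two criteria; inactive = meets neither criterion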;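 note: higher polarization means more probe DNA bound by delta FosB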
* marks the source's active call; other numbers are inactive results; ? = inconclusive; / = not tested or not shown.

SMILES	FID counter	MEKK2 WT-MEK5	dFosB act-1	MEKK3 PB1 HTS	MEKK2 mut-MEK5	dFosB act-2
COc1ccccc1C=NN=C(N)C(N)=NN=Cc1ccccc1OC	/	/	69.5*	/	/	?
COc1ncnc(OC)c1S(=O)(=O)Nc1ccc(C(F)(F)F)cc1	-10.0	105.0	2.7	105.0	3.0	/
O=C(Nc1cnccn1)Nc1ccc(Cl)cc1Cl	0.3	92.0	33.7*	98.0	-2.0	6.2
CCOC(=O)C1(CCOc2ccccc2)CCN(Cc2cccc3c2OCO3)CC1	9.7	115.0	-10.0	106.0	3.0	/
O=S(=O)(Nn1c(O)c(C=C2N=c3ccccc3=N2)sc1=S)c1ccccc1	-5.0	86.0	-10.0	100.0	-4.0	/
COc1cc(/C=N/NC(=O)c2ccc3c(c2)OCO3)ccc1O	-15.9	97.0	-4.8	95.0	-1.0	/
COc1ccc2c3c([nH]c2c1)C(C)N(C(C)=O)CC3 (configuration not stated)	-5.2	97.0	-0.4	94.0	1.0	/
O=C(Nc1cccc([N+](=O)[O-])c1)c1cccc(C(=O)Nc2cccc([N+](=O)[O-])c2)c1	-2.0	97.0	33.7*	93.0	2.0	-1.4
NS(=O)(=O)c1ccc(CCNC(=O)COC(=O)/C=C/c2ccc(Cl)cc2)cc1	-20.9	83.0	21.4*	96.0	-12.0	-2.4
Cc1ccc2c(CC(=O)OCc3nc(N)nc(Nc4ccccc4C)n3)coc2c1	-21.4	101.0	0.9	117.0	4.0	/
Cn1c(O)c(C=NCCCCCC(=O)O)c(=O)n(C)c1=O	/	/	4.5	/	/	/
CN(C)CC1CCCCC1OC(=O)/C=C/c1ccccc1 (configuration not stated)	7.1	88.0	-0.4	90.0	-18.0	/
O=C(Cn1cnc2sc3c(c2c1=O)CCCC3)NCC(=O)Nc1ccc(F)cc1F	-28.5	95.0	35.8*	96.0	2.0	-0.3
Cc1ccc(NC(=O)Cn2c(=O)n(Cc3ccco3)c(=O)c3ccccc32)c(C)c1	-1.1	100.0	32.2*	95.0	-1.0	1.8
COc1ccc(/C=N/NC(=O)c2ccc(COc3cccc4cccnc34)cc2)cc1OC	-32.5	99.0	18.9*	97.0	-2.0	-1.1
O=[N+]([O-])c1cccc(-c2nn(-c3ccccc3)cc2CO)c1	1.6	100.0	-0.5	103.0	6.0	/
CC(C)NC(=S)N(CCc1ccncc1)C(C)C	3.2	100.0	0.5	102.0	0.0	/
CCCn1c(N)c(C(=O)CSc2nc3ncc(Cl)cc3[nH]2)c(=O)n(C)c1=O	/	/	27.6*	/	/	5.1
Cn1cc(S(=O)(=O)NC2CCCC2)c(=O)n(C)c1=O	/	/	-0.7	/	/	/
CN1CCN(CCC(=O)N2c3ccccc3Sc3ccc(C(F)(F)F)cc32)CC1	21.5	105.0	-0.4	98.0	2.0	/
CCC(C)NC(=O)C1CCN(S(=O)(=O)c2ccc(OC)cc2)CC1 (configuration not stated)	-6.9	95.0	4.5	96.0	1.0	/
Cc1cc(SCC(=O)c2ccc(O)c(O)c2)nc2ccccc12	-4.9	88.0	5.0	99.0	-6.0	/
CCOc1ccccc1N(CC(=O)Nc1ccc(S(=O)(=O)N2CCOCC2)cc1)S(=O)(=O)c1ccccc1	3.3	93.0	52.9*	96.0	-4.0	0.3
Cc1ccc(C(=O)NCCc2nnc3ccc(NCc4ccc5c(c4)OCO5)nn23)cc1	-45.1	100.0	51.4*	97.0	-1.0	-2.4
O=C(Nc1ccccc1-c1nc2ccccc2o1)c1ccc2c(c1)OCCO2	-0.1	/	/	/	/	/
SMILES	FID counter	MEKK2 WT-MEK5	dFosB act-1	MEKK3 PB1 HTS	MEKK2 mut-MEK5	dFosB act-2
O=C(Nc1cccc2c1CCCC2)c1ccncc1	-6.3	110.0	-0.2	109.0	6.0	/
O=C(Cn1ncc2c3ccccc3n(Cc3cccc(Cl)c3)c2c1=O)NCc1ccccn1	-45.8	104.0	-11.3	105.0	3.0	/
O=c1oc2ccccc2nc1/C=C(\O)c1ccccc1	-3.5	100.0	/	100.0	-5.0	/
COc1ccccc1-n1nnnc1SCC(=O)N(CC(C)C)C1CCS(=O)(=O)C1 (configuration not stated)	-28.4	108.0	-4.0	103.0	3.0	/
C=C(C)C(=O)OCC(O)COc1ccc(C(C)(C)c2ccc(OCC(O)COC(=O)C(=C)C)cc2)cc1 (configuration not stated)	/	/	-18.5	/	/	/
CC1CC(C)CN(C(=S)SCc2nc(N)nc(Nc3ccccc3)n2)C1 (configuration not stated)	-19.0	106.0	38.4*	109.0	4.0	3.0
COc1cc(C(=O)Nc2nc3ccc(S(C)(=O)=O)cc3s2)cc(OC)c1C	-12.2	99.0	30.1*	103.0	3.0	1.4
CCc1nnc(NC(=O)c2ccc(-c3cccc(C(F)(F)F)c3)o2)s1	2.7	94.0	18.7*	97.0	-1.0	3.0
O=[N+]([O-])/C(Cl)=C(/NCCO)C(Cl)=C(Cl)Cl	/	/	1.8	/	/	/
Cc1cc(C)c2sc(NC(=O)c3ccc(N4C(=O)CCC4=O)cc3)nc2c1	-7.1	98.0	79.8*	97.0	-3.0	7.2
O=C(COc1ncnc2ccccc12)Nc1cc(S(=O)(=O)N2CCOCC2)ccc1Cl	-6.4	102.0	45.7*	107.0	-1.0	2.0
Cc1ccc(SCC(=O)OCC(=O)N(CC(C)C)c2c(N)n(Cc3ccccc3)c(=O)[nH]c2=O)cc1C	/	/	33.4*	/	/	-4.3
O=C(CCCN1C(=O)c2ccccc2C1=O)NCCN1C(=O)S/C(=C\c2cccs2)C1=O	-1.5	100.0	3.0	102.0	0.0	/
Cc1c(C(=O)Nc2cccc([N+](=O)[O-])c2)csc1-c1ccccc1	-2.0	/	58.1*	/	/	6.3
Cc1c(C(=O)NNC(=O)Nc2ccc([N+](=O)[O-])cc2)oc2ccccc12	6.5	98.0	66.6*	100.0	5.0	1.4
CN(c1ccccc1)S(=O)(=O)c1nnc(NC(=O)COc2ccccc2)s1	-26.1	100.0	19.8*	104.0	14.0	0.0
CCCCN(CC)CCNC(=O)c1cn(C)c(=O)c2c1c1ccccc1n2C	5.7	110.0	-5.4	105.0	7.0	/
CC(=O)c1cccc(NC(=O)Cn2c(=O)oc3cc(S(=O)(=O)N4CCCC4)ccc32)c1	-16.1	92.0	32.8*	96.0	-5.0	-0.4
Cc1csc2ncnc(NNC(=O)c3ccc(Cl)cc3)c12	-3.5	90.0	28.1*	96.0	-19.0	1.6
COc1ccc(CCNC(=O)C2CC(=O)N(c3ccc(C)cc3)C2)cc1OC (configuration not stated)	-24.0	105.0	-1.6	102.0	3.0	/
COc1ccc(Nc2oc(COc3ccc(Cl)cc3)nc2C#N)cc1	0.6	110.0	22.3*	106.0	4.0	0.9

Screening data (PubChem BioAssay)
